RORgamma inh – ROR gamma (mouse) transcription inhibition; Potency, µM (highest dose often 53.6 µM), inactives show at the top dose activity change, negative = inhibition, actives largely listed as inhibitors; 5.4% of 310,000 active; Drosophila S2 Gal4-RORgamma UAS-luciferase reporter, 20 h; further: nearly all actives have a fitted effect of over 60% in size
Target sequence (P51450 whole entry, looked up, the tested form may be a part): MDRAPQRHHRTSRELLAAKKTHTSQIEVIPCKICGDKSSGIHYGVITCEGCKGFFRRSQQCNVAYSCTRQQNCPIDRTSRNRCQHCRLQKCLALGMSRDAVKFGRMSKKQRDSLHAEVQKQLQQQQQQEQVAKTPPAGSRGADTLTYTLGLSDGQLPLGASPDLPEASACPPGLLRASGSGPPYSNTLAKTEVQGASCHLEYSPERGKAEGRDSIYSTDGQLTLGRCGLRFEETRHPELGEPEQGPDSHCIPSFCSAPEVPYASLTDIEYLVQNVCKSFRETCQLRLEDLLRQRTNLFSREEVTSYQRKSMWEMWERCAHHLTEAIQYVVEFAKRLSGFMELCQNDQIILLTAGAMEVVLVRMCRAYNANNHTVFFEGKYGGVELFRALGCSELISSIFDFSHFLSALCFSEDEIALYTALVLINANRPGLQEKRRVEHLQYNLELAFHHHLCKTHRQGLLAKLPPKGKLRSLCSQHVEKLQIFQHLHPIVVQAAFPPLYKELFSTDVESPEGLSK
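Using a luciferase readout, inhibitors were identified by reduced reporter activity in Drosophila cells coexpressing a copper-inducible Gal4–ROR gamma fusion and UAS-driven Photinus luciferase, incubated 20 hr after 700 uM copper sulfate.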
Gal4-VP16 FLuc – inhibits Gal4-VP16 luciferase reporter, ROR gamma counter-screen. Drosophila S2 Gal4-VP16 UAS-luciferase, luminescence, 20 h. Potency, µM (series often up to 53.6 µM), inactives show at the top dose activity, negative = inhibition, usual class: inhibitors. 3.5% of 310,000 active;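 further: Gal4-VP16 expression switched on by copper sulfate through the metallothionein promoter; nearly all actives have a fitted effect of over 50% in size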
Tau fluor counter – counter-screen for tau fibril formation inhibitors; AID 1463; tau K18 P301L Alexa594 fluorescence, heparin fibrillization; 0.93% of 280,000 active; Potency, µM (highest dose often 57.7 µM), for the others: at the highest dose activity change, negative = decrease; further: nearly all actives have a fitted effect of over 55% in size
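Human tau K18 P301L (15 uM unlabeled, 0.24 uM Alexa 594-labeled) in 100 mM sodium acetate pH 7 with 20 uM heparin, 6 hr at 37 C. ThT 30 uM added, 1 hr ambient; Alexa 594 FP and total fluorescence read at 555/632 nm.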
Tau ThT inhib – tau fibrillization inhibition (ThT binding); AID 1460; 2.1% of 270,000 active; P10636; recombinant tau K18 P301L (four-repeat tau fragment), heparin-induced fibrillization, ThT fluorescence; Potency, µM (series often up to 57.4 µM), inactives show top-dose activity, negative = inhibition, usual class: inhibitors; further: nearly all actives have a fitted effect of over 55% in size
Target sequence (P10636 561-689 P618L limits assumed): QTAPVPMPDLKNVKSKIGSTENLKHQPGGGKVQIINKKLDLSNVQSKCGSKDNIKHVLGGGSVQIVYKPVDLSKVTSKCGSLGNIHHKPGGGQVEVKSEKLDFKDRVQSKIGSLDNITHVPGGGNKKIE
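In this qHTS, human K18 P301L tau is incubated with compound and heparin for 6 hr at 37 C, and Thioflavin T fluorescence then reports fibril load.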
Tau fibril FP – tau fibrillization inhibition (FP). P10636. K18 P301L tau heparin fibrillization, Alexa594 FP, 6 h. Potency, µM (top dose mostly 57.7 µM), without a hit: top-dose activity, negative = inhibition, hits mostly inhibitors. 0.39% of 280,000 active; further: nearly all actives have a fitted effect of over 55% in size
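Human K18 P301L fragment (15 uM unlabeled plus 0.24 uM Alexa 594-labeled) in 100 mM sodium acetate pH 7 with compound, aggregation induced by 20 uM heparin for 6 hr at 37 C. ThT (30 uM) added for 1 hr, then Alexa 594 FP read.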
* = called active by the depositor; ? = inconclusive; nt = not tested or not shown; [ ] = dose if it differs, or a comment. In the library only some 7.3% were active in any assay of this set; here they are far more common. The call rests on the fitted dose curve; in most records, active means well fitted curve in the direction sought with a large enough effect; inconclusive means small, poorly fitted or top-dose-only effect, or another doubt; inactive means no such curve, though single readings can be large; an effect the other way counts as inactive or inconclusive. On the % scale 0 is the no-effect control and ±100 the full control effect; potency means the concentration at half of the fitted maximal effect.

SMILES | RORgamma inh | Gal4-VP16 FLuc | Tau fluor counter | Tau ThT inhib | Tau fibril FP
CCOc1ccc(C(=O)c2cn(CC(=O)Nc3ccc(OC)cc3)c3cc4c(cc3c2=O)OCO4)cc1 | nt | nt | -16% | 6% | 1%
O=C(N/N=C/c1cc2cc3c(cc2nc1Cl)OCCO3)c1ccccc1O | ? | ? | -21% | ? | -8%
Cc1ccc(-n2nc3cc(C)c(NC(=S)NC(=O)/C=C/c4ccco4)cc3n2)cc1 | 2.2µM* | 5µM* | -23% | ? | -8%
Cc1ccc(C)c(NC(=S)Nc2cccnc2)c1 | ? | -5% | 0% | -2% | 4%
COCCCNS(=O)(=O)c1cc2c3c(c1)C(C)C(=O)N3CCC2 (configuration not stated) | -9% | -7% | nt | nt | nt
CC(C)(C)c1ccc(C(=O)N2CCC(C(=O)NCC3CCCO3)CC2)cc1 (configuration not stated) | ? | 12% | -2% | -11% | -4%
C=CCn1c(CSCc2ccccc2)nnc1SCC(=O)N1CCN(c2ccccc2)CC1 | 28µM* | ? | 1% | 6% | -7%
O=c1[nH]c(NCCO)nc2c1C1(CCCC1)Cc1ccccc1-2 | 33% | -22% | -27% | -4% | -3%
COc1ccc(NC(=O)c2c(C)oc3ccc(O)c(CN4CCC(C)CC4)c23)cc1Cl | nt | nt | -28% | ? | 6%
COc1ccc(Cl)cc1NC(=O)C/C(C)=N/NC(=O)c1ccccc1Cl | 20%[1.91 µM] | 13µM* | nt | nt | nt
COc1ccc(N2C(=O)CC(Sc3n[nH]c(-c4ccccc4)n3)C2=O)cc1 (configuration not stated) | 11µM* | -83% | -14% | ? | 10%
Cc1ccnc(SCC(=O)Nc2oc(-c3ccccc3)c(-c3ccccc3)c2C#N)n1 | -25%[0.365 µM] | nt | -21% | 0% | -11%
C=C1CCC2C(C)(CO)C(O)CCC2(C)C1C/C=C1\C(=O)OCC1O (configuration not stated) | 13µM* | -22% | 0% | -4% | -3%
COc1ccc(OC)c(NC(=O)CSc2nccn2-c2cc(C)cc(C)c2)c1 | nt | nt | -23% | -8% | 6%
CN1CCN(c2ncc3nc(-c4cccc(C#N)c4)c(=O)n(CCC#N)c3n2)CC1 | -4% | -10% | nt | nt | nt
COc1cc(/C=N/Nc2nc3ccccc3s2)cc([N+](=O)[O-])c1O | 7% | -15% | 14µM*[quencher] | 1.8µM* | -10%
S=C(Nc1ccc(Br)cc1)NC1CCCC1 | 6.3µM* | 10µM* | -6% | 5% | 3%
Cc1ccc(NC(=S)NC(NC(=O)c2ccco2)C(Cl)(Cl)Cl)cc1 (configuration not stated) | 11µM* | 7.1µM* | -17% | 1% | -1%
CC(C)(C)NC(=S)N/N=C/c1c(Cl)cccc1Cl | 4.5µM* | 5µM* | -15% | -9% | -4%
CCN(CC)CCCN=Cc1c(-c2ccccc2)[nH]n(-c2nc3ccccc3s2)c1=O | ? | -7% | -21% | ? | 3%
N#Cc1c(-c2ccncc2)c2c([nH]c1=S)CCCC2 | 19% | -10% | -17% | ? | -4%
O=C1c2cccc3cc([N+](=O)[O-])cc(c23)C(=O)N1/N=C/c1ccc(O)cc1O | -24% | ? | 13µM*[quencher] | ? | -10%
O=C(N/N=C/c1cccc(Oc2ccccc2)c1)c1ccccc1F | -22% | -4% | nt | nt | nt
CCc1ccc(NC(=O)c2cc(C(C)=O)n3ccccc23)cc1 | nt | nt | -25% | 2% | -17%
COc1cc(C=C2C(=O)c3ccccc3C2=O)cc(OC)c1 | -3% | 5% | ? | nt | 6%
SMILES | RORgamma inh | Gal4-VP16 FLuc | Tau fluor counter | Tau ThT inhib | Tau fibril FP
CCOC(=O)c1ccc2nc(C)cc(Nc3ccc(OC(C)C)cc3)c2c1 | nt | nt | ? | ? | 8%
Cc1ccc2nc(-c3ccccc3N)[nH]c2c1 | 10µM* | -3%[10 µM] | ? | ? | -2%
CN(C)CC[C@@](O)(c1ccccc1)c1ccccc1Cl | 9% | -9% | nt | nt | nt
CC(C)Cn1c(C23CC4CC(CC(C4)C2)C3)n[nH]c1=S | 3.2µM* | 3.2µM* | nt | nt | nt
NS(=O)(=O)c1ccc(N=Nc2c[nH]c(=O)c(O)c2)cc1 | -18% | -12% | ? | 2.5µM* | ?
O=C(O)COc1ccc2c(c1)CCCC2 | -2% | -3% | -6% | -1% | 1%
Cc1ccc(SCCNC(=O)C(CO)(CO)CO)cc1 | -7% | -23% | 3% | 8% | -4%
COc1ccc(NC(=O)N2CCCC3(CCN(C(=O)c4ccncc4)CC3)C2)cc1 | -2% | -17% | nt | nt | nt
CCOc1ccccc1CNC(=O)C1CCCN(c2nnc(C)c3c(C)n(-c4ccccc4)nc23)C1 (configuration not stated) | ? | ? | 6% | -9% | 1%
CCOC(=O)c1ccc2c(c1)N(Cc1cccc(C(F)(F)F)c1)C(=O)c1ccccc1S2(=O)=O | nt | nt | -15% | -2% | ?
CCn1c(SCC(=O)N/N=C/C=C/c2ccco2)nnc1-c1ccc(OC)cc1 | 24% | -5% | 4% | 13% | 12%
C/C(CCN1CCCc2nc(C)c(C)cc21)=N\OC[C@@H](O)COCc1ccco1 | 11%[10 µM] | 4%[10 µM] | -1%[11.6 µM] | -2%[11.5 µM] | ?
c1cc2c3c(cccc3c1)NC1(CCCCCC1)N2 | -30% | -4% | ? | ? | 10%
Cc1ccc(-c2nc(Nc3ccc(N4CCOCC4)cc3)c3ccccc3n2)cc1 | 33% | 24% | 4µM*[quencher] | 16µM* | ?
CCCCCCCCCCOC(=O)Cn1c(COc2ccccc2OC)[n+](C)c2ccccc21 | ? | 4.5µM* | nt | nt | nt
CCc1ccc(C(c2ccccc2)c2c[nH]c3ccc(C)cc23)s1 (configuration not stated) | nt | nt | 10µM*[quencher] | 13µM* | ?
Cc1ccccc1NC(=S)Nc1cccc2cnccc12 | 10µM* | -11% | -14% | ? | -16%
CCOC(=O)N1CCN(C(=O)/C=C/c2ccc(C(C)(C)C)cc2)CC1 | ? | -17% | nt | nt | nt
CCC(=NCc1ccccc1)c1c(C(F)(F)F)[nH]n(-c2nc3ccccc3s2)c1=O | 8.9µM* | -17% | -11% | -5% | 3%
CCn1c(=O)cc(C(=O)OC)sc1=Nc1ccc(F)c(F)c1 | 22µM* | ? | -14% | ? | 10%
CCNc1ncc2nc(-c3ccc(F)cc3)c(=O)n(C[C@H]3CCCO3)c2n1 | 1% | 7% | nt | nt | nt
O=C(C1=C[C@@H](C2CCCCC2)C[C@@H](OCc2ccc(CO)cc2)O1)N1CCN(Cc2ccccc2)CC1 | ? | 13µM* | -14% | ? | 13%
COC(=O)c1cc(=O)c(O)c2c(O)c(O)ccc2c1 | -12% | 5% | ? | 3.5µM* | 7.9µM*
